# Assay results from the supplement of paper PMC11417369.
# ± gives the standard deviation of the averaged measurements. Over roughly 25,000 sequences, “ln(normalized median fluorescence intensity)” has its median near 7.9; the highest 2% begin near 11. What follows is part of a selection rich in the highest values, with near analogues and random picks from the rest.
# Test system: PfAP2-I AP2 domain 3 (GST-tagged)
# Assay: gcPBM binding intensity (ln(normalized median fluorescence intensity)); higher = stronger DNA binding
# How it was run: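 GST-fused DNA-binding domains of P. falciparum, expressed in E. coli, were applied at about 25 μg on average for 1 h to an Agilent 4 × 180k array of primer-extended double-stranded 36-bp intergenic genomic probes and negative controls. Binding intensity is the highest Masliner-normalised natural-log median intensity across replicate spots of either probe orientation, measured with Alexa488 anti-GST antibody and a 488 nm scan.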
row,Sequence,gcPBM binding intensity (ln)
1,ATTTTTTAAAATATTTGTACATATATAATGCATATA [XGTACX_site7026],8.17 ± 0.17
2,TCTTTTTTTTCTTTTTTTTTATTTAAATATCAAGTA [CACACA_negctrl_site1354],7.59 ± 0.34
3,AAAATTAAAAATAACACACACATATATATATTTATA [CACACA_site2776],7.66 ± 0.34
4,TTTTTTTTTTTTTTTTGTACTTATAAAATAACATGT [XGTACX_site134],8.13 ± 0.82
5,AAATCCATATAGGATTGTACATATATTATATATATA [XGTACX_site8818],8.46 ± 0.39
6,AAATTTAAAAATAAAGAACACACATATGTAAAATAT [CACACA_site9252],7.91 ± 0.76
7,AATATAACTTTTTGCACACTTAATTTTTTTTTTTAA [CACACA_site3365],9.79 ± 0.11
8,GAGATTTATTTATGTGCACACTAGAACAATTGGATC [CACACA_site2090],9.99 ± 0.42
9,TTTTTTAAAAGATAATATTTTATTAATGTATTCTCA [GTGCAC_negctrl_site598],7.2 ± 0.55
10,ACAATGAAATATTCATGTACATATAAATAATAGTGT [XGTACX_site3762],7.93 ± 0.42
11,TATATTAACAAAATGGTGCAATAATTTCTATATTAT [GTGCAC_site9857],11.3 ± 0.61
12,ATGTTCATTATATGCACACATATATATAAATGTAAT [CACACA_site2908],9.34 ± 0.3
13,TAATTAAAAAATAAAAAAAAAAAAAATTAAAACAAA [CACACA_negctrl_site500],7.2 ± 0.58
14,CCTACAATTCGTAATACACACACATATATATATATA [CACACA_site9251],9.29 ± 0.25
15,TGAAAAATGTAATGCTCACACATATATATATATATA [CACACA_site5213],9.41 ± 0.24
16,AACATTTTAAATTATACACACATTTTGAATATATAT [CACACA_site3470],7.78 ± 0.53
17,TTTTTATATGCGTATTGTACATTATACATATATATA [XGTACX_site6786],7.97 ± 0.38
18,TATATATATATATATGTGCACATTTATTGCCTTTGC,9.76
19,ATTTTTTTACTGTAACCATATTTTTCCCTTTTATTC [CACACA_negctrl_site1143],7.95 ± 0.79
20,GTAGACATTATAATGGTGCAAAAAAATTAACAAAAA [GTGCAC_site9891],10.9 ± 0.3
21,ATATTTTATATAATAGTGCAAATAATATTAAATAAT,10.8 ± 0.37
22,ATTATGCACGGACACACACACACACCCCTAAAAAAT [CACACA_site5426],10.4 ± 0.49
23,AATTTTTTTTTTAGACGTACAAGAAAAAACAAAAAA [XGTACX_site4990],8.15 ± 0.55

row,Sequence,gcPBM binding intensity (ln)
1,CAGCTCTTAAAAATTACACACATATACACATATATA [CACACA_site9073],7.5 ± 0.54
2,AAATAACAAAAGAAGGTGCTCATAAAAATTCATACA [GTGCAC_site9864],8.51 ± 0.28
3,TATCAAAGTAGAAGAGATCGATGTCATATTGTGATG [GTGCAC_negctrl_site42],7.73 ± 0.75
4,AAAAGGAGAAATATTGCACACGTGCAAAATGGTATG [CACACA_site4300],11.3 ± 0.085
5,TTTGAAATATTAAATGCATGTTAAAACATAAAAATG [TGCATGCA_site680],7.91 ± 0.73
6,AATGAATATAGTACTGAATGTAATTTAAGGTTTTCC [CACACA_negctrl_site1548],7.53 ± 0.68
7,ATATATATTATATATAGTACTTTTTTGCGCAAATAT [XGTACX_site6849],8.08 ± 0.44
8,AAAATTGTGCTTTCACGGACACAAGATCGAAATAGA [XGTACX_site4068],8.62 ± 0.16
9,AAAAATAGAATAAATACACACCCGTGTAACGGATTT [CACACA_site3372],7.29 ± 0.93
10,CATAATATTAAATCAGTGCAAATATACAGAATAAAT [GTGCAC_site9786],10.1 ± 0.17
11,TGTAGAAATGGGTGCACACACATATAAAATCTATAT [CACACA_site7224],10.4 ± 0.59
12,TGTTATTAAAATATAGTGCATAATTAACCATTATAA [GTGCAC_site9594],10.8 ± 0.65
13,AGATAAGATATATACACACACATAAATACGTACAAA [CACACA_site6639],8.35 ± 0.16
14,ACATGAAACTATAAACGTACATACATACATATATAT [XGTACX_site5011],8.09 ± 0.6
15,AAATAAAATTATAATACATGCATACATACATATATA [TGCATGCA_site69],7.9 ± 0.54
16,ATTATATTTATGTTGGTGCATTATACATGAAATTTA,11.5 ± 0.43
17,TAATATATATATATGGTGCATTTAATTTATATATAA,11.2 ± 0.74
18,GTATATATTAAAAAAAAAAAAAAAAAATTAAAATTA [CACACA_negctrl_site572],7.14 ± 0.33
19,GTATATATCTAAAAATATATATATATATATATATAT [CACACA_negctrl_site788],9.37 ± 0.72
20,TTTTAGCTATTTTAATATAATGAAGCAAAAAATAAA [TGCATGCA_negctrl_site576],7.82 ± 0.085
21,TTAGAAAAATTATATATACACACTTATATTTATATA [CACACA_site2821],7.28 ± 0.4
22,TGTTATATGTTCAAATGTACAAATCATATACATGTT [XGTACX_site3192],7.5 ± 0.65
23,TAAAACTTAATATAAACACACAAAAATTAATAAATA [CACACA_site4370],7.62 ± 0.44
